# Source: paper PMC4336329 (PLoS ONE, 2015)
# Among all 310,000 compounds or so, about 14,000 (4.5%) showed an effect of 50% or more. The effect is printed as a negative number. What follows is part of a selection rich in strong results, with near analogues and random picks from the rest.
# Target: human ether-à-go-go-related gene (hERG) potassium channel (human, UniProt Q12809)
# Assay: primary screen, population patch clamp on CHO cells stably expressing hERG; higher = less effect of the substance
# 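Also: peak tail current of the secondary pulse compared with the same well before compound.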
# human ether-à-go-go-related gene (hERG) potassium channel, sequence (Q12809 whole entry, looked up): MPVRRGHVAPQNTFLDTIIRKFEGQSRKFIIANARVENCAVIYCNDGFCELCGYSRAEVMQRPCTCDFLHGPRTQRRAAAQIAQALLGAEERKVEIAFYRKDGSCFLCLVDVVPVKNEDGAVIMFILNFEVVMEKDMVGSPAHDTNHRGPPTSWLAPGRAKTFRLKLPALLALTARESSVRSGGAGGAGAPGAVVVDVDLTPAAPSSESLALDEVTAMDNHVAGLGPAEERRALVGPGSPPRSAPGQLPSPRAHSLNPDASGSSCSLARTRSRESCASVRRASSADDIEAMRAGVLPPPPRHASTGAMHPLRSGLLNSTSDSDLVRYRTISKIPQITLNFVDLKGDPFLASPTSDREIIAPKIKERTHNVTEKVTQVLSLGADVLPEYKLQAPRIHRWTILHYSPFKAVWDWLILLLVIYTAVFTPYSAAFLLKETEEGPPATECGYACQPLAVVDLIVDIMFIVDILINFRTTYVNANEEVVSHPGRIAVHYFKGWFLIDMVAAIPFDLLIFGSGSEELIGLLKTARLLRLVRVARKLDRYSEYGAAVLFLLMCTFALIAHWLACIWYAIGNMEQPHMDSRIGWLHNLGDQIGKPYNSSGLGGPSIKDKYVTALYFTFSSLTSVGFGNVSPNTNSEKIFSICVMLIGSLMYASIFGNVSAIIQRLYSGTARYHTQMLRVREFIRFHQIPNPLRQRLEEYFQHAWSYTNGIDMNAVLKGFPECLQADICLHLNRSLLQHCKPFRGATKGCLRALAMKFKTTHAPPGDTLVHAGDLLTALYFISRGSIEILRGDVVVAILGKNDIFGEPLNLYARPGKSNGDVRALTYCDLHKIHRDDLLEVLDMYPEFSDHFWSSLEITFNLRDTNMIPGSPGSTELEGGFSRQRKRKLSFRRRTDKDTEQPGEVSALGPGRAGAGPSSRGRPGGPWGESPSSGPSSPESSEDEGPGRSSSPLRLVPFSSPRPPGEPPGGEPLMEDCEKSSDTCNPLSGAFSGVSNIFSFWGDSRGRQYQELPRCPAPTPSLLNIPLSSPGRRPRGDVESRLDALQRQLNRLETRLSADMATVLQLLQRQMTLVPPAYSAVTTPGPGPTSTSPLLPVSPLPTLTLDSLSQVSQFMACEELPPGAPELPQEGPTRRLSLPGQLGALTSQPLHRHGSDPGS
row,SMILES,"hERG current change (%, negative = inhibition) at 10uM [%]"
1,O=C(C1CC(=O)N(c2ccc(F)cc2)C1)N1CCOCC1 (centres unmarked),1.27
2,COCCn1c(Cc2ccccc2)nnc1SCC(=O)N1CCCCC1C (centres unmarked),7.49
3,CN(C)/C=C/C(=O)c1ccc2noc(-c3ccccc3)c2c1,-62.6
4,Cc1ccc(OCc2nc(C#N)c(N3CCN(Cc4ccccc4)CC3)o2)cc1,-6.23
5,C/C(=N\NC(=O)c1cc(-c2ccc(Br)s2)[nH]n1)c1ccncc1,11.1
6,O=C(Cc1csc(NC(=O)Nc2ccc(Cl)cc2)n1)NCc1ccccn1,-44.7
7,C=CCN(C(=O)CCC(=O)O)C1CC(=O)N(c2ccc(OCCC)cc2)C1=O (centres unmarked),0.711
8,COc1ccccc1C(=O)N/C(=C/c1ccc(Br)cc1)C(=O)NCCCn1ccnc1,-87
9,COc1cccc(NC(=O)COC(=O)c2ccccc2F)c1,13.8
10,Cc1onc(-c2c(F)cccc2Cl)c1C(=O)N(C)C1CCCCC1,2.65
11,O=C(O)c1ccccc1SCC(=O)N1CCCCC1,15.2
12,O=C(c1cccc(C(F)(F)F)c1)C1CCCN(Cc2ccc(OCCO)cc2)C1 (centres unmarked),-69.8
13,CC(=O)c1cc(CN2CCN(CC=C(C)C)C(CCO)C2)cs1 (centres unmarked),16.3
14,O=C(NCCc1cccnc1)C1CCC(=O)N(Cc2cccc(C(F)(F)F)c2)C1 (centres unmarked),-8.64
15,O=c1[nH]c(SCc2ccc(Cl)cc2)nc2ccsc12,-67
16,CC(C)c1ccc(NC(=O)CNC(=O)Cn2cnc3ccccc3c2=O)cc1,3.21
17,CCOc1cc(C2Nc3ccccc3C(=O)N2c2ccccc2OC)ccc1O (centres unmarked),1.46
18,Cc1ccc(S(=O)(=O)NC(C)C(c2cccs2)N2CCN(C)CC2)cc1 (centres unmarked),-18
19,COc1ccc(C(=O)Nc2ccc(N3CCCCCC3)cc2)cc1S(=O)(=O)N1CCOCC1,-40.1
20,CN1C(C(=O)NCc2ccccc2)CC2Cn3c(nc4cc(Cl)c(Cl)cc43)C21 (centres unmarked),-65.6
21,CC(C)(C)c1ccc(C(=O)N/C(=C\c2cccc([N+](=O)[O-])c2)C(=O)Nc2cccc(C(=O)O)c2)cc1,12.7
22,Oc1nc(-c2ccc(Br)cc2)n2ccncc12,-8.14
23,COc1cc(CNCc2ccc(SC)cc2)cc(OC)c1,-14.9

row,SMILES,"hERG current change (%, negative = inhibition) at 10uM [%]"
1,COc1ccc(NC(=O)N2CCCC2)cc1OC,-10.2
2,CN(C)C(=O)/C(=C/c1cn(-c2ccccc2)nc1-c1cccc([N+](=O)[O-])c1)NC(=O)c1ccccc1,-29.1
3,CC1CC(C)CN(CCC(=O)Nc2ccc(Br)cc2)C1.Cl (centres unmarked),-53.5
4,CCC(C)[C@H](NC(=O)[C@H](Cc1ccccc1)n1c(=O)[nH]c2ccccc2c1=O)C(=O)NCC1CCC(C(=O)O)CC1 (some centres unmarked),20.4
5,COC1CCCN(C(=O)c2ccc(OC3CCN(CCc4ccccc4)CC3)cc2)C1 (centres unmarked),-11.6
6,CN(C(=O)COC(=O)CSc1cc(Cl)ccc1Cl)c1c(N)n(Cc2ccccc2)c(=O)[nH]c1=O,-0.021
7,COc1ccc(C2c3c(ncn(CCN4CCOCC4)c3=N)Oc3ccc4ccccc4c32)cc1OC (centres unmarked),-16.6
8,COc1ccc(Cl)cc1NC(=O)NCC1CCN(C(=O)OC(C)(C)C)CC1,4.67
9,COc1ccc(N2C(=O)c3ccc(NC(C)=O)cc3C2=O)cc1,20.2
10,COc1cc2c(cc1NC(=O)CN1C(=O)NC3(CCc4ccccc43)C1=O)oc1ccccc12 (centres unmarked),7.1
11,CC1(C)CC(=O)C(N=Nc2ccc(OC(F)F)cc2)=C(O)C1,-57.6
12,CCOc1ccc(CSC2=NCCN2)cc1Cl.Cl,-50.9
13,CCc1noc(C)c1C(=O)Nc1ccc(F)c(F)c1,-15.4
14,COc1cc(NC(=O)C2CCCN(c3ncnc4c3nc3n4CCCCC3)C2)cc(OC)c1OC (centres unmarked),-6.46
15,CC(=O)c1ccc(OCC(O)CN2CCC(C)CC2)cc1.Cl (centres unmarked),-31.6
16,CCOc1ccccc1N1CCN(C(=O)NCc2ccc(F)cc2)CC1,-9.29
17,O=C(Cc1ccc(NS(=O)(=O)c2ccc(F)cc2)cc1)NCc1ccccc1,-16.4
18,Clc1ccc(OCCCCCN2CCCC2)c(Br)c1,-62.3
19,Cc1nc([N+](=O)[O-])c(SCC(O)CCl)n1Cc1ccc(Cl)cc1 (centres unmarked),-59.9
20,Cn1c(=O)c2c(nc(CN3CCN(Cc4ccccc4)CC3)n2Cc2ccc(F)cc2)n(C)c1=O,-67.2
21,Cc1ccc(S(=O)(=O)NCCCCCC(=O)N(C)C)cc1,6.32
22,Cc1cc(Cl)ccc1C(=O)C1CCCN(C(=O)c2nonc2C)C1 (centres unmarked),-26.3
23,O=C1C2C3C=CC(C4CC34)C2C(=O)N1c1cc(Cl)ccn1 (centres unmarked),2.55

row,SMILES,"hERG current change (%, negative = inhibition) at 10uM [%]"
1,COc1ccc(OC)c(CN2CCN(C(=O)c3cccc(S(=O)(=O)Nc4ccc(C)cc4)c3)CC2)c1,-34.6
2,CCc1nn(C(C)C(=O)N2CC(C)CC(C)C2)c(=O)c2cc3occc3n12 (centres unmarked),-7.58
3,CCC(CC)C(=O)Nc1cc(C)cc(C)c1,0.735
4,COc1ccc2c(c1)c(/C=C/c1cc[n+](C)cc1)cn2C.[I-],12.9
5,CCN1C(=O)N[C@H](c2ccccc2)C(C(C)=O)=C1C,8.38
6,COc1ccc2[nH]c(=O)c(CN(CCN(C)C)C(=O)NCc3ccccc3)cc2c1,9.31
7,CCN1C(=O)C(CC(=O)Nc2ccc(OC)cc2)N(CCN2CCOCC2)C1=S (centres unmarked),-4.13
8,O=C(NCc1cccs1)C1CCN(S(=O)(=O)c2ccc3c(c2)OCCO3)CC1,16.5
9,N/C(=N\OC(=O)CCC1CCCCC1)c1ccc([N+](=O)[O-])cc1,-8.1
10,Cc1cc2cc3c(cc2nc1SCC(=O)N1CCOCC1)OCO3,2.58
11,O=C(O)CCCC(=O)NCc1ccccn1,11.1
12,Cc1sc2ncnc(SCC(=O)N3CCN(C(=O)c4ccco4)CC3)c2c1C,-70.1
13,CN1CCN(c2ccc(Cl)cc2NC(=O)/C=C/c2cccc(F)c2)CC1,-69.9
14,O=C(c1ccccc1)N1CCN(c2ncnc3c(-c4ccccc4)nsc23)CC1,6.38
15,CCCCOc1ccc(C(=O)NCC(=O)OC2CCOC2=O)cc1 (centres unmarked),4.84
16,COc1ccc(OC)c(NC(=O)CSc2nnc(C3CCCCC3)o2)c1,-19
17,O=C(CN1CCN(C/C=C/c2ccccc2)CC1)Nc1ccccc1C(=O)NC1CC1,-80.5
18,COc1ccc(-c2cc(C(F)(F)F)nc(SCCC(=O)NCc3ccccc3)n2)cc1,-14.5
19,CN(CC(=O)Nc1ccccc1Cl)C(=O)Cn1cc(C(F)(F)F)cc(Cl)c1=O,-6.27
20,O=c1c(Cc2c(F)cccc2Cl)c(O)ccn1C1CC1,-11.7
21,Cc1cc(C(=O)N2CCc3c([nH]c4ccccc34)C2c2c(F)cccc2Cl)no1 (centres unmarked),5.46
22,COc1cccc2sc(=NC(=O)CCS(=O)(=O)c3ccc(C)cc3)n(C)c12,8.32
23,O=C(O)c1cccc(-n2cccc2/C=N/O)c1,11.4

row,SMILES,"hERG current change (%, negative = inhibition) at 10uM [%]"
1,COc1cccc(N=C2SC(C(=O)Nc3ccc(F)cc3)CC(=O)N2C)c1 (centres unmarked),-11
2,COc1cc2c(cc1OC)-c1c(OC)c(OC)cc3c1C(C2)N(C)CC3 (centres unmarked),-5.23
3,CC(C)(C)NC(=O)COC(=O)c1ccc(Cl)cc1O,18.8
4,CC1CCCN(Cc2nc3c(c(=O)n(C)c(=O)n3C)n2Cc2c(F)cccc2Cl)C1 (centres unmarked),-1.45
5,O=C(O)Cn1nnc2ccccc21,-3.4
6,CC(C)(C)c1nc(N)nc(=O)[nH]1,-1.18
7,CN(C)c1nc(Nc2ccccc2)nc(N(C)C)n1,8.3
8,CC(=O)OC(C(=O)NCc1ccc(F)cc1)c1ccccn1 (centres unmarked),4.52
9,CCN(CCNC(=O)C1CCN(S(C)(=O)=O)CC1)c1ccccc1,-1.8
10,CC1CCCN(Cc2c(O)ccc3c(=O)c(-c4nc5ccccc5s4)c(N)oc23)C1 (centres unmarked),-0.886
11,O=C(CNC(=O)c1ccc2c(c1)OCO2)N/N=C/c1cc(Br)ccc1O,20.1
12,COc1ccc(C2=NOC(Cn3nc(C(=O)NCc4ccc(C)cc4)cc3-c3ccccc3)C2)cc1 (centres unmarked),2.68
13,O=C(O)c1cc(N2C(=O)C3CC=CCC3C2=O)ccc1NCc1cccnc1 (centres unmarked),15
14,O=C(C1CCCN(S(=O)(=O)c2ccccc2)C1)N1CCCCCC1 (centres unmarked),-2.74
15,CCc1noc(C)c1C(=O)Nc1nc(-c2cccs2)cs1,-57
16,O=C(NCC1CCCN(Cc2ccc3nonc3c2)C1)c1ccc(F)cc1 (centres unmarked),-60.8
17,CCC(=O)N1CCN(c2ccccc2NC(=O)c2cccs2)CC1,-50.4
18,CCn1cc(CN2CCCC(C(=O)c3ccc(-c4ccccc4)cc3)C2)cn1 (centres unmarked),-59.1
19,CC1(C)Cc2c(C#N)c(NCCO)nc(-c3ccco3)c2CO1,-4.23
20,O=C(Nc1ccccc1C(=O)N1CCCC1)c1cccc(S(=O)(=O)N2CCCCCC2)c1,-39.3
21,Oc1cccc(CCC2CCCCN2Cc2cn[nH]c2-c2ccc3c(c2)OCO3)c1 (centres unmarked),-66.2
22,COc1ccccc1C(CCNCc1ccc(N(C)C)cc1)c1ccc(OC(C)C)cc1 (centres unmarked),-73.8
23,CCCC(C)NCC(=O)Nc1ccccc1-c1ccccc1.O=C(O)C(=O)O (centres unmarked),-21.5
